According to PubChem BioAssay (NCATS):
Several values for one entry are separate records, joined by “and”; a condition that tells them apart may be missing. Identical values can stand only once. Values without a mark were called inactive. Inconclusive results are not listed. Where a call stands in place of a potency, no number is given. Activity calls are given as the source filed them. Unless noted, the call rests on the fitted dose curve; in most records, active means well fitted curve in the direction sought with a large enough effect; inconclusive means small, poorly fitted or top-dose-only effect, or another doubt; inactive means no such curve, though single readings can be large; an effect the other way counts as inactive or inconclusive.

Key:
[1] = tested on: MKL-2; assay: qHTS assay to identify novel small-molecules to repurpose for Merkel cell carcinoma treatment (AID 1296009); details: MCC and control cell lines, CellTiter-Glo viability, 72 h; series mostly up to 46 µM; further: nearly all actives have a fitted effect of over 60% in size; further: potency means the concentration at half of the fitted maximal effect
Outline: (§1)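 Luminescence from CellTiter-Glo, read 10 min after addition at room temperature, reported viability following a 72 hr, 37 degree celsius treatment with NPC or MIPE compounds in titration; values normalized to plate controls.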

[2] = tested on: WaGa; assay: as above; details: MCC and control cell lines, CellTiter-Glo viability, 72 h; series mostly up to 46 µM
Outline: as §1

[3] = tested on: C33A; assay: Primary qHTS to identify gynecologic anti-cancer compounds using libraries of approved drugs and bioactive compounds (AID 1345084); details: Gynecologic cancer cell panel viability, ATPlite luminescence, 48 h; series mostly up to 57.5 µM; further: nearly all actives have a fitted effect of over 55% in size; further: potency means the concentration at half of the fitted maximal effect
Outline: (§2)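 Cells, 1,000 per well, plated 16 h, then exposed 48 h at 37 C to compounds. Viability by ATPlite luminescence after 15 min at room temperature.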

[4] = tested on: CAOV3; assay: as above; details: Gynecologic cancer cell panel viability, ATPlite luminescence, 48 h; series mostly up to 57.5 µM
Outline: as §2

[5] = tested on: CASKI; assay: as above; details: Gynecologic cancer cell panel viability, ATPlite luminescence, 48 h; series mostly up to 57.5 µM
Outline: as §2

[6] = tested on: Es-2; assay: as above; details: Gynecologic cancer cell panel viability, ATPlite luminescence, 48 h; series mostly up to 57.5 µM
Outline: as §2

[7] = tested on: HeLa; assay: as above; details: Gynecologic cancer cell panel viability, ATPlite luminescence, 48 h; series mostly up to 57.5 µM
Outline: as §2

[8] = tested on: Hek293T; assay: as above; details: Gynecologic cancer cell panel viability, ATPlite luminescence, 48 h, control line for the selectivity index; series mostly up to 57.5 µM
Outline: as §2

[9] = tested on: JEG-3; assay: as above; details: Gynecologic cancer cell panel viability, ATPlite luminescence, 48 h; series mostly up to 57.5 µM
Outline: as §2

[10] = tested on: OV90; assay: as above; details: Gynecologic cancer cell panel viability, ATPlite luminescence, 48 h; series mostly up to 57.5 µM
Outline: as §2

[11] = tested on: PA-1; assay: as above; details: Gynecologic cancer cell panel viability, ATPlite luminescence, 48 h; series mostly up to 57.5 µM
Outline: as §2

[12] = tested on: SKOV3; assay: as above; details: Gynecologic cancer cell panel viability, ATPlite luminescence, 48 h; series mostly up to 57.5 µM
Outline: as §2

[13] = tested on: Tov-21-G; assay: as above; details: Gynecologic cancer cell panel viability, ATPlite luminescence, 48 h; series mostly up to 57.5 µM
Outline: as §2

[14] = tested on: Tov112D; assay: as above; details: Gynecologic cancer cell panel viability, ATPlite luminescence, 48 h; series mostly up to 57.5 µM
Outline: as §2

[15] = tested on: UISO; assay: qHTS assay to identify novel small-molecules to repurpose for Merkel cell carcinoma treatment (AID 1296009); details: MCC and control cell lines, CellTiter-Glo viability, 72 h; series mostly up to 46 µM; further: nearly all actives have a fitted effect of over 60% in size; further: potency means the concentration at half of the fitted maximal effect
Outline: as §1

[16] = Drug repurposing screens with cells derived from glioblastoma tumor samples (AID 1345199); details: GBM patient neurospheres viability, ATP luminescence, 48 h; further: nearly all actives have a fitted effect of over 40% in size; further: potency means the concentration at half of the fitted maximal effect
Outline: (§3)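 Primary testing used CD133+ neurospheres from four GBM patients, seven concentrations, 48 h exposure and ATP-based viability; confirmation added three slower-growing patient lines.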

[17] = tested on: astro; assay: as above; details: viability, ATP luminescence, 48 h; series mostly up to 45.9 µM
Outline: as §3

[18] = target: Nuclear receptor subfamily 1 group I member 2 (Rattus norvegicus) (UniProt Q9R1A7); assay: qHTS assay for small molecule activators of the rat pregnane X receptor (rPXR) signaling pathway (AID 651751; call rule not given here); details: rPXR reporter cells, luciferase (One-Glo), 24 h
[19] = qHTS assay to identify inhibitors of the type 1 interferon - major histocompatibility complex class I in skeletal muscle: Counter screen cell viability and HiBit confirmation (AID 1347412); details: iHSKM muscle cells + IFN-b, HiBiT or CellTiter-Glo, 24 h; HiBiT; further: potency means the concentration at half of the fitted maximal effect; nearly all actives have a fitted effect of over 60% in size
Outline: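 After 24 h with human IFN-beta (4 ng/ml) and compound titrations (top 46 uM final, 1:3, 12 points), HLA-B HiBit myoblasts were lysed for either Nano-Glo HiBiT luminescence or CellTiter Glo viability on paired plates.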

[20] = at 45.9 µM (top of the series), tumour line B
[21] = at 45.9 µM (top of the series), tumour line D

Chain of Nuclear receptor subfamily 1 group I member 2 (Rattus norvegicus) (Q9R1A7 whole entry, looked up): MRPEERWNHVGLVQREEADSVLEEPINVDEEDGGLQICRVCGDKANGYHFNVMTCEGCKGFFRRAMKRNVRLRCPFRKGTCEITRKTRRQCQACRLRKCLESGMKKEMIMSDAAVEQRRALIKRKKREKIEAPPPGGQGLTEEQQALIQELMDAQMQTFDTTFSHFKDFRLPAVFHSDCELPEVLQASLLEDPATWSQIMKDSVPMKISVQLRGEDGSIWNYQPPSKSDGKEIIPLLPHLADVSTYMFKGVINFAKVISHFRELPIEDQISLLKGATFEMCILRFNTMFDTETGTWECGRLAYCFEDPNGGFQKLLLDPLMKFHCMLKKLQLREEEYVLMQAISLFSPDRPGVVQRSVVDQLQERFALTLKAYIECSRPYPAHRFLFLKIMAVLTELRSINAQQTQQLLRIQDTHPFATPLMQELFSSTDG

CCOC(=O)C1(c2ccccc2)CCN(CCc2ccc(N)cc2)CC1
Potency [1]: inactive | Potency [2]: inactive | Potency [3]: inactive | Potency [4]: inactive | Potency [5]: inactive | Potency [6]: inactive | Potency [7]: inactive | Potency [8]: inactive | Potency [9]: inactive | Potency [10]: inactive | Potency [11]: inactive | Potency [12]: inactive | Potency [13]: inactive | Potency [14]: inactive

CCCCCCCCC(=O)NCc1ccc(O)c(OC)c1
Potency [1]: inactive | Potency [15]: inactive | Potency [2]: inactive | Potency [4]: inactive | Potency [5]: inactive | Potency [7]: inactive | Potency [8]: inactive | Potency [9]: inactive | Potency [10]: inactive | Potency [13]: inactive | activity, negative = cell killing [16, 20]: -1.62% | activity, negative = cell killing [16, 21]: -6.9% | Potency ([16]; tumour line A): 12.6 µM (active) | Potency [17]: inactive | max response [18]: 2.01%

COP(=S)(OC)Oc1ccc(S(N)(=O)=O)cc1
Potency [1]: inactive | Potency [15]: inactive | Potency [2]: inactive | Potency [3]: inactive | Potency [5]: inactive | Potency [6]: inactive | Potency [7]: inactive | Potency [8]: inactive | Potency [9]: inactive | Potency [10]: inactive | Potency [11]: inactive | Potency [12]: inactive | Potency [13]: inactive | Potency [14]: inactive | activity, negative = cell killing [16, 20]: -9.2% | activity, negative = cell killing [16, 21]: -4.94% | Potency [17]: inactive

CCS(=O)(=O)C(C)(C)S(=O)(=O)CC
Potency [1]: inactive | Potency [15]: inactive | Potency [2]: inactive | Potency [3]: inactive | Potency [5]: inactive | Potency [6]: inactive | Potency [7]: inactive | Potency [8]: inactive | Potency [9]: inactive | Potency [10]: inactive | Potency [11]: inactive | Potency [12]: inactive | Potency [13]: inactive | Potency [14]: inactive | activity, negative = cell killing [16, 20]: -4.87% | activity, negative = cell killing [16, 21]: 5.45% | Potency [17]: inactive

Oc1ccc([C@H]2CNCc3c2ccc(O)c3O)cc1O
Potency [1]: 13.3 µM (active) | Potency [15]: inactive | Potency [3]: inactive | Potency [4]: inactive | Potency [5]: inactive | Potency [6]: inactive | Potency [7]: inactive | Potency [8]: inactive | Potency [9]: inactive | Potency [10]: inactive | Potency [11]: inactive | Potency [12]: inactive | Potency [13]: inactive | Potency [14]: inactive | activity, negative = cell killing [16, 20]: -19.9% | activity, negative = cell killing [16, 21]: -11.1% | activity, negative = cell killing ([16]; at 46 µM (top of the series), tumour line A): -27.2% | Potency [17]: inactive

CC(C)=CCN1CC[C@@]2(C)c3cc(O)ccc3C[C@@H]1[C@@H]2C
Potency [1]: inactive | Potency [15]: inactive | Potency [3]: inactive | Potency [4]: inactive | Potency [5]: inactive | Potency [6]: 28.2 µM (active) | Potency [7]: inactive | Potency [8]: inactive | Potency [9]: inactive | Potency [11]: inactive | Potency [12]: inactive | Potency [13]: inactive | Potency [14]: inactive | activity, negative = cell killing ([16]; at 91.6 µM (top of the series), tumour line B): -12.8% | Potency ([16]; tumour line A): 25.1 µM (active) | Potency [17]: inactive

Cc1ncc2n1-c1ccc(Cl)cc1C(c1ccccc1F)=NC2
Potency [1]: inactive | Potency [15]: inactive | Potency [3]: inactive | Potency [4]: inactive | Potency [5]: inactive | Potency [6]: inactive | Potency [7]: inactive | Potency [8]: inactive | Potency [9]: inactive | Potency [11]: inactive | Potency [12]: inactive | Potency [13]: inactive | Potency [14]: inactive | activity, negative = cell killing [16, 20]: -17.8% | activity, negative = cell killing [16, 21]: -1.25%

COc1ccc(OC)c(CC(C)N)c1 (stereo unspecified)
Potency [1]: inactive | Potency [15]: inactive | Potency [2]: inactive | Potency [3]: inactive | Potency [5]: inactive | Potency [6]: inactive | Potency [7]: inactive | Potency [8]: inactive | Potency [9]: inactive | Potency [10]: inactive | Potency [11]: inactive | Potency [13]: inactive | Potency [14]: inactive | activity, negative = cell killing ([16]; at 108 µM (top of the series), tumour line B): -6.52% | activity, negative = cell killing ([16]; at 108 µM (top of the series), tumour line D): -16.6% | Potency [17]: inactive

CN1[C@@H]2CC[C@H]1CC(OC(=O)c1cc(Cl)cc(Cl)c1)C2 (stereo partly specified)
Potency [1]: inactive | Potency [15]: inactive | Potency [2]: inactive | Potency [3]: inactive | Potency [5]: inactive | Potency [6]: inactive | Potency [7]: inactive | Potency [9]: inactive | Potency [12]: inactive | Potency [13]: inactive | Potency [14]: inactive | Potency [17]: inactive

O=C(N[C@H]1N=C(c2ccccc2F)c2cccc3c2N(CC3)C1=O)c1cc2ccccc2[nH]1
Potency [1]: inactive | Potency [15]: inactive | Potency [2]: inactive | Potency [4]: inactive | Potency [5]: inactive | Potency [6]: inactive | Potency [7]: inactive | Potency [8]: inactive | Potency [9]: inactive | Potency [10]: inactive | Potency [11]: inactive | Potency [13]: inactive | Potency [14]: inactive | activity, negative = cell killing [16, 20]: 9.35% | Potency [17]: inactive

c1ccc2c(c1)Sc1ccccc1N2CC1CN2CCC1CC2 (stereo unspecified)
Potency [1]: 11.9 µM (active) | Potency [15]: 26.6 µM (active) | Potency [6]: 35.5 µM (active) | Potency [8]: 31.6 µM (active) | Potency [10]: 28.2 µM (active) | Potency [12]: 28.2 µM (active)

Oc1ccc2[nH]cc(CCCCN3CC=C(c4ccccc4)CC3)c2c1
Potency [1]: 5.96 µM (active) | Potency [15]: 8.41 µM (active) | Potency [2]: 2.99 µM (active) | Potency [3]: inactive | Potency [5]: inactive | Potency [6]: inactive | Potency [7]: inactive | Potency [9]: inactive | Potency [10]: inactive | Potency [12]: inactive | Potency [13]: inactive | Potency [14]: inactive

C[C@@H]1C[C@@H]([C@H](O)CC2CC(=O)NC(=O)C2)C(=O)[C@@H](C)C1
Potency [1]: 2.09 µM (active) | Potency [15]: 1.06 µM (active) and 1.18 µM (active) | Potency [2]: 5.9 µM (active) | Potency [4]: 25.1 µM (active) | Potency [6]: 0.794 µM (active) | Potency [8]: 0.501 µM (active) | Potency [9]: inactive | Potency [10]: 0.631 µM (active) | Potency [11]: 0.708 µM (active) | Potency [12]: 2.82 µM (active) | Potency [13]: 0.501 µM (active) | Potency [14]: 0.562 µM (active) | Potency [19]: 701 nM (active) and 222 nM (active)

CN1CCc2cc(Cl)c(O)cc2[C@H]2c3ccccc3CC[C@@H]21
Potency [1]: inactive | Potency [15]: inactive | Potency [3]: inactive | Potency [4]: inactive | Potency [5]: inactive | Potency [6]: inactive | Potency [7]: inactive | Potency [8]: inactive | Potency [11]: inactive | Potency [12]: inactive | Potency [13]: inactive | Potency [14]: inactive | activity, negative = cell killing [16, 20]: -22.7% | Potency ([16]; tumour line A): 11.2 µM (active) | Potency [17]: inactive
